Results as given in PubChem BioAssay (NCI).
About 83,000 compounds went through this panel and 20% of them were active in at least one assay; those are over-represented in the sample as a whole.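 Negative percent growth values reflect cell death: -40 means 40% of the cells present at the start died, and -100 means all died.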 Values without a mark were called inactive. The source made the active and inactive calls. Rule for the calls: active = growth percent below 10; inactive = the rest.

Tested on: HL-60(TB) leukemia
Experiment: NCI-60 one-dose screen, 48 h (100 = growth as untreated, 0 = no growth, -100 = all killed)
Settings: 10 µM unless noted

O=C1Nc2ccccc2C12CC(c1ccc(Cl)cc1)=NN2 (stereo not drawn) was tested. Which growth did it give?
The growth was 99.1%.

How did the growth turn out when Cc1ccc(S(=O)(=O)N2CCC(=O)c3ccccc32)cc1 was run?
Its growth is 60.3%.

For CCCCCCCCCCCCC[N+](C)(C)Cc1ccccc1, which growth is on record?
Its growth is -56.7% (active).

With COc1ccc(-c2cc(-c3ccc(Nc4ccnc5cc(Cl)ccc45)cc3)nc(N3CCOCC3)n2)cc1 as the compound, how does the growth read?
Its growth is 7.25% (active).

CC(=O)Nc1ccc(OC(=O)c2ccccc2O)cc1 was tested. Which growth did it give?
The growth was 102%.

For C[C@H](C(=O)Nc1ccc(S(N)(=O)=O)cc1)S(=O)(=O)c1ccccc1, which growth is on record?
Its growth is 101%.

How did the growth turn out when Cc1c(C(C)(C)O)cn2ncnc(Oc3ccc(NC(=O)Nc4ccc(Cl)c(C(F)(F)F)c4)cc3)c12 was run?
The growth was 26.6%.

How did the growth turn out when Cc1ccc(C2CC(c3cccc(Nc4ccncc4)c3)=NN2c2ccccc2)cc1 (stereo not drawn) was run?
The growth was -56.6% (active).

For C[C@H]1[C@H](C)CC[C@]2(C(=O)OCCOCCOCC[P+](c3ccccc3)(c3ccccc3)c3ccccc3)CC[C@]3(C)C(=CC[C@@H]4[C@@]5(C)CC[C@H](OC(=O)C(Cl)Cl)C(C)(C)[C@@H]5CC[C@]43C)[C@H]12, which growth is on record?
The growth was -48.3% (active).

With Cn1c(C#N)ccc1-c1ccc(F)c(NC(=O)c2ccc(F)cc2)c1 as the compound, how does the growth read?
Its growth is 60%.

How did the growth turn out when CC(=O)OC1Oc2cc(C)c(C)cc2-c2oc(=O)c(-c3cc4ccccc4oc3=O)cc21 (stereo not drawn) was run?
The growth was 93.4%.

How did the growth turn out when COc1ccc(NC(=O)CSc2nnc(-c3cc(-c4ccc(S(N)(=O)=O)cc4)nc4ccccc34)n2-c2ccccc2)cc1 was run?
The growth was 65.1%.

For CN=c1ccc2nc3ccc(N)cc3sc-2c1, which growth is on record?
The growth was -27.1% (active).

COc1cc(C2CC(=O)Nc3c2cc(Br)c2ccccc32)cc(Br)c1OC (stereo not drawn) was tested. Which growth did it give?
The growth was -2.09% (active).

How did the growth turn out when COc1cc(C(N)=O)cc(OC)c1OC was run?
Its growth is 96.6%.

Which growth does the source give for S=C(c1ccc2c(c1)OCO2)N1CCN(c2cccc(Cl)c2)CC1 here?
The growth was 11.9%.

With O=C(Nc1ccc(F)cc1)c1cc2ccccc2cc1O as the compound, how does the growth read?
Its growth is 71.2%.

With C=CC(=O)Nc1cccc(-c2nc(SC)nc(NCCc3ccc(OC)c(OC)c3)c2C#N)c1 as the compound, how does the growth read?
The growth was 25.6%.

Which growth does the source give for CO[C@H]1CC(=O)n2c3ccccc3c3c4c(c5c6ccccc6n1c5c32)C(=O)NC4=O here?
The growth was 96.9%.

COC(=O)CSc1ccc(Cl)cc1 was tested. Which growth did it give?
Its growth is 83.8%.

COc1c(N2CC3CCCN(C(C)=O)C3C2)c(F)cc2c(=O)c(C(=O)N[C@H]3C(O)[C@@H](O)C(CO)O[C@H]3O)cn(C3CC3)c12 (stereo partly drawn) was tested. Which growth did it give?
Its growth is 103%.

For CNCCNc1nc2ccccc2c2c(=O)c3cc(OC)ccc3sc12, which growth is on record?
The growth was -52.9% (active).

Which growth does the source give for COc1cc(/C=C/C(=O)/C=C(/C=C/c2ccc(OC(C)=O)c(OC)c2)OB(F)F)ccc1OC(C)=O here?
The growth was 4.04% (active).

With CCN1C(=O)CC(SC2CC(=O)N(CC)C2=O)C1=O (stereo not drawn) as the compound, how does the growth read?
Its growth is 79.9%.

How did the growth turn out when CCCCCCCCCCCC1=NC(C)(C)CN1CC(C)O (stereo not drawn) was run?
The growth was -15.1% (active).

Which growth does the source give for CN1CCN(CCCOc2cccc3nc(Nc4cc(Cl)cc(Cl)c4)ccc23)CC1 here?
Its growth is 56.4%.

Nc1ccc(N(O)/C=C2\C=CC=CC2=O)cc1N was tested. Which growth did it give?
Its growth is 73.2%.

Cc1cc(N2CCN(CC(=O)Nc3ccc4c(ccn4C)c3)CC2)nc(N2CCCCCC2)n1 was tested. Which growth did it give?
The growth was 74.7%.

How did the growth turn out when O=C(CC(=O)C(F)(F)C(F)(F)C(F)(F)F)c1cc2ccccc2o1 was run?
The growth was 99.3%.

How did the growth turn out when Cc1ccc(OCCOCCOCCOc2ccc(C)n(O)c2=S)c(=S)n1O was run?
Its growth is 37.6%.

How did the growth turn out when C=C(CN1CC=CCC1)[C@@H]1CC[C@]2(C(=O)OC)CC[C@]3(C)[C@H](CC[C@@H]4[C@@]5(C)CC[C@H](OC(C)=O)C(C)(C)[C@@H]5CC[C@]43C)[C@@H]12 was run?
The growth was 49.6%.

With C[C@H](C(=O)N(CCc1ccc(Cl)c(Cl)c1)Cc1cncs1)[C@@H]1CC[C@H](C[C@H](C)n2cc(CN3CCC(c4ccc(Cl)cc4)CC3)nn2)O1 as the compound, how does the growth read?
The growth was -71.2% (active).

With CC1=CC2OC34COC3CC(OC(=O)C(F)(F)F)C4(C)C2(C)CC1 (stereo not drawn) as the compound, how does the growth read?
Its growth is 114%.

With COc1cc(-c2nn(-c3cccc(NC(=O)Nc4ccc(Cl)c(C(F)(F)F)c4)c3)cc2-c2ccncc2)ccc1Cl as the compound, how does the growth read?
The growth was -19.8% (active).

How did the growth turn out when CCc1ccc(CNc2ccc(N3CCOCC3)c(C(=O)O)c2)cc1 was run?
Its growth is 100%.

Which growth does the source give for O=C1C=CC(=O)c2c1nc1n2CCCC1 here?
The growth was 94.7%.

Cc1ccc2c(c1)sc1nc(-c3c[nH]c4ccccc34)c(Nc3ccccc3)n12 was tested. Which growth did it give?
The growth was 97%.

With C=C1/C(=C\C=C2/CCC[C@]3(C)[C@@H]([C@H](C)CCCC(C)(C)O)CC[C@@H]23)C[C@@H](OC(=O)CBr)C[C@@H]1O as the compound, how does the growth read?
Its growth is -59.4% (active).

With C=C1SC(=Nc2c(C)cccc2C)N(c2nc(Cl)nc(Cl)n2)C12CCCCC2 as the compound, how does the growth read?
The growth was 100%.

Which growth does the source give for CC(C)(C)n1cc(-c2ccnc(NCCNS(=O)(=O)c3ccc(Br)cc3)c2)c(-c2cccc(O)c2)n1 here?
Its growth is -8.19% (active).

For CCOC(=O)C(=CCC(C)C)C(=O)OCC, which growth is on record?
The growth was 40.5%.

How did the growth turn out when CC(=O)Oc1ccc(Br)cc1C(=O)O was run?
Its growth is 101%.

CNCCCn1c2c(c3ccc(Cl)cc3c1=O)C(=O)c1cc(OC)cnc1-2 was tested. Which growth did it give?
Its growth is -26.3% (active).

With CCN(CC)CCN1C(=O)c2cccc3c(/C=C/CN4C(=O)c5cccc6cccc(c56)C4=O)ccc(c23)C1=O as the compound, how does the growth read?
Its growth is 83.4%.

Which growth does the source give for Cc1nc2c(nnn2-c2ccccc2)c2nc(-c3ccc(Cl)cc3)oc(=O)c12 here?
The growth was 98.8%.

With COc1cc(/C=N\NC(=O)CN2CCN(c3cc4c(cc3F)c(=O)c(C(=O)N/N=C/c3ccc(O)c(OC)c3)cn4C3CC3)CC2)ccc1O as the compound, how does the growth read?
The growth was 75.4%.

For COc1cc(C(=O)Nc2cc(OC)c3ccn(C)c3c2)cc2c1C[C@]1(C)CC[C@@H](O)C(C)(C)[C@H]1O2, which growth is on record?
Its growth is 1.14% (active).

For Cn1cc(-c2nnc(-c3cn(C)c4ncccc34)o2)c2ccccc21, which growth is on record?
Its growth is 12.5%.

Which growth does the source give for CCCCCCNc1nc(NCCCCCC)c2[nH]c(NCCCCCC)nc2n1 here?
The growth was -60.2% (active).

How did the growth turn out when Cc1ccc(/C=N/NC(=O)CSc2nc3ccccc3c(=O)n2Cc2ccc(S(N)(=O)=O)cc2)cc1 was run?
The growth was 97.8%.

CN1CCN(c2ccc(-c3cc4c(Nc5ccc(F)c(Cl)c5)ncnn4c3)cc2)CC1 was tested. Which growth did it give?
The growth was 1.68% (active).

Which growth does the source give for CCCCCN(CCCCC)CC(O)c1c(Cl)ccc2ccccc12 (stereo not drawn) here?
Its growth is 87.6%.

Which growth does the source give for COc1cc2ncnc(Oc3ccc(NC(=O)Nc4ccc(CN5CCOCC5)c(C(F)(F)F)c4)c4ccccc34)c2cc1OC here?
The growth was -23% (active).

How did the growth turn out when CCC(=O)Oc1ccc(/C=N/NC(N)=S)nc1 was run?
Its growth is 19.9%.

O=C(/C=C/c1ccc(O)c(O)c1)N1CCN(c2ccc(Cl)cc2)CC1 was tested. Which growth did it give?
The growth was 12.9%.

For CCCN1C(=O)N(CCC)C2C1NN=c1s/c(=C3\C(=O)N(C(C)C)c4ccccc43)c(=O)n12 (stereo not drawn), which growth is on record?
Its growth is 0.788% (active).

With CC(=O)O[C@@H]1C[C@]2(C)[C@H]3[C@H](O)C[C@@H]4C5=CC(C)(C)CC[C@]5(C)CC[C@@]4(C)[C@]3(C)CC[C@H]2C(C)(C)[C@H]1O as the compound, how does the growth read?
Its growth is 120%.

With CN(C)CCC(=O)c1c[nH]c2ccccc12 as the compound, how does the growth read?
Its growth is 96.5%.

CCN1C(=O)N(CC)C2C1NN=c1s/c(=C3\C(=O)N(C)c4ccccc43)c(=O)n12 (stereo not drawn) was tested. Which growth did it give?
The growth was -13% (active).

With COc1cc(-c2nc3ccc(C)cc3[nH]2)ccc1OCc1nnc(-c2ccc(CC(C)C)cc2)o1 as the compound, how does the growth read?
The growth was 110%.

Cc1ccc2[nH]c(=S)[nH]c(=O)c2c1 was tested. Which growth did it give?
The growth was 105%.

With CN(C)CCC(O)(Cc1ccccc1)c1ccccc1 (stereo not drawn) as the compound, how does the growth read?
Its growth is 85%.

For O=C(COc1cccc(/C=C2/Oc3ccccc3C2=O)c1)Nc1nccs1, which growth is on record?
Its growth is -72.9% (active).

How did the growth turn out when O=C(Cc1ccccc1Nc1c(Cl)cccc1Cl)NN1C(=O)/C(=C/c2ccc(Br)cc2)SC1=S was run?
Its growth is 101%.

With Cc1ccc(Cc2cnc(NC(=O)/C=C/c3ccc(C)o3)s2)cc1 as the compound, how does the growth read?
The growth was -33% (active).

O=C(Nc1cccc(Cl)c1)c1ccc(Cl)cc1Cl was tested. Which growth did it give?
Its growth is 92%.

With N#CC(C#N)=C(C#N)c1c[nH]c2ccccc12 as the compound, how does the growth read?
The growth was 72.9%.

For COc1cc2ncnc3c2cc1OCCCCCN(C)Cc1ccc(Br)cc1N3, which growth is on record?
The growth was 33.7%.

CN(C)c1ccc(S(=O)(=O)O)cc1 was tested. Which growth did it give?
Its growth is 128%.

How did the growth turn out when O=C(N/N=C/c1ccc(Cl)cc1)c1cc(-c2cc3ccccc3o2)nn1-c1ccccc1 was run?
Its growth is 117%.

For CN(C)CC1=NC2SC=C(c3ccccc3)C2C(=O)N1CC#N (stereo not drawn), which growth is on record?
The growth was 86.1%.

COc1ccc(-c2cc(/C=C3\C(=O)Nc4ccc(Cl)cc43)[nH]n2)cc1 was tested. Which growth did it give?
Its growth is 22.6%.

For O=S(=O)(Nc1cc(Sc2nc3ccccc3s2)c(O)c2ccccc12)c1ccc2ccccc2c1, which growth is on record?
The growth was 71.6%.

For CCOC(=O)c1cc(C(=O)c2cc(OC)c(OC)c(OC)c2)n2c1ccc1ccccc12, which growth is on record?
The growth was -12.9% (active).

Cc1nn(-c2ccccc2)c2nc3c(c(-c4ccc(Cl)cc4)c12)CNC1(CCSCC1)N3 was tested. Which growth did it give?
The growth was 72.9%.

Oc1ccccc1-c1nnc(Cn2c(Cc3cccc4ccccc34)nc3ccccc32)o1 was tested. Which growth did it give?
The growth was 96%.

COc1cc(-c2nc(SCCC(C)C)nc(Nc3ccccc3)c2C#N)cc(OC)c1OC was tested. Which growth did it give?
The growth was 83.9%.

With COc1ccc2c(c1)c(-c1nonc1-c1c[nH]c3ccc(Br)cc13)cn2C as the compound, how does the growth read?
The growth was 53.2%.

For FC(F)(F)C1=NNC(c2ccc3ccccc3c2)=NN1, which growth is on record?
The growth was 101%.

COc1ccc(-c2cc3cnc4ccccc4c3oc2=O)cc1 was tested. Which growth did it give?
Its growth is 94.2%.

For NS(=O)(=O)c1ccc(CN2C(=O)c3cccc4cccc(c34)C2=O)cc1, which growth is on record?
The growth was 98.6%.

Which growth does the source give for O=C(/C=C/C12c3ccccc3C(c3ccccc31)C1C(=O)NC(=O)C12)c1ccc(I)cc1 (stereo not drawn) here?
Its growth is 6.86% (active).

CC(C)C[C@H](NC(=O)[C@H](Cc1ccccc1)n1ccc(N2CCCCC2)cc1=O)B(O)O was tested. Which growth did it give?
The growth was 1.9% (active).
